# In PubChem BioAssay (Tox21):
# Results filed as inconclusive are left out. Where a call stands in place of a potency, no number is given. The source made the active and inactive calls. Unless noted, the call rests on the fitted dose curve.
# How the values were obtained:
# [1] = Nuclear factor erythroid 2-related factor 2/antioxidant responsive element (Nrf2/ARE) small molecule agonists: qHTS cell viability counter screen in human keratinocytes (AID 1919968; active means well fitted curve in the direction sought with a large enough effect in the repeat runs; an effect the other way counts as inactive or inconclusive; further: nearly all actives have a fitted effect of over 55% in size; further: potency means the concentration at half of the fitted maximal effect)
# Method in brief: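 Fluorescence read-out from CellTiter-Fluor after 1 h at 37 C. Wells held HaCaT-derived ARE-luciferase reporter cells (1,500/well) treated 23 h with DMSO-dissolved compounds. Run in the same wells as the luciferase agonist read.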
# [2] = target: Gonadotropin-releasing hormone receptor (Homo sapiens) (UniProt P30968); experiment: Human gonadotropin-releasing hormone receptor (GnRHR) small molecule agonists, calcium flux assay in GnRHR-HEK293 cells (AID 1920063); further: nearly all actives have a fitted effect of over 35% in size
# Method in brief: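 Calcium-dye fluorescence, Ex/Em=480/540, recorded every 1 sec over 3 min after compound addition to GnRHR-HEK293 cells. Cells had been seeded 18 hours earlier and dye-loaded for 1 hour at 37 C. Fifteen concentrations, triplicates.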
# [3] = target: KiSS-1 receptor (Homo sapiens) (UniProt Q969F8); experiment: Human kisspeptin (KISS1R) small molecule agonists, calcium flux assay in KISS1R-HEK293 cells (AID 1920064; active means well fitted curve in the direction sought with a large enough effect in the repeat runs; an effect the other way counts as inactive or inconclusive)
# Method in brief: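 Calcium flux read-out: kinetic fluorescence at Ex/Em=480/540, 1 s intervals over 3 min, after pin-tool compound addition to dye-loaded KISS1R-HEK293 cells. Fifteen concentrations, triplicates.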
# [4] = G protein-coupled receptor (GPCR) small molecule agonists, calcium flux assay: HEK293 wild type cell line counter screen (AID 1920065)
# Method in brief: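 Agonist mode; 18 h seeding at 37 C, 1 h dye load at 37 C; compounds pinned from DMSO, ATP as positive control; kinetic fluorescence 480/540 nm, 3 min, 1 s reads; 15 concentrations, triplicate.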
# [5] = p53 small molecule agonists, cell-based qHTS assay with human liver microsomes (AID 1963577); further: potency means the concentration at half of the fitted maximal effect;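 on activation: p53 response element beta-lactamase reporter cells with liver microsomes plus NADPH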
# Method in brief: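 In this qHTS, p53 response-element beta-lactamase cells receive test compound together with a microsome/NADPH activating system (0.5 mg/mL final each) and are incubated 16 h at 37 C before LiveBLAzer fluorescence detection.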
# [6] = p53 small molecule agonists, cell-based qHTS assay with rat liver microsomes (AID 1963578)
# Method in brief: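 Agonist mode in p53RE-bla reporter cells, with compounds co-incubated 16 h at 37 C alongside 0.5 mg/mL rat liver microsomes and 0.5 mg/mL NADPH (final), followed by a 2 h LiveBLAzer detection step.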
# [7] = p53 small molecule agonists, cell-based qHTS assay with human liver microsomes: qHTS cell viability counter screen (AID 1963579); further: nearly all actives have a fitted effect of over 45% in size
# Method in brief: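 Metabolically activated exposure: compounds, human liver microsomes and NADPH (0.5 mg/mL final apiece) were added to p53RE-bla cells seeded 5 h earlier, left 16 h at 37 C, and then assessed for viability by CellTiter-Glo luminescence.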
# [8] = p53 small molecule agonists, cell-based qHTS assay with rat liver microsomes: qHTS cell viability counter screen (AID 1963580); further: nearly all actives have a fitted effect of over 45% in size
# Method in brief: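 Luminescent ATP readout (CellTiter-Glo, 30 min at room temperature) reports viability of p53RE-bla HCT-116 cells after 16 h at 37 C with test compounds under metabolic activation by rat liver microsomes and NADPH at 0.5 mg/mL final each.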
# [9] = target: 5-hydroxytryptamine receptor 2A (Homo sapiens) (UniProt P28223); experiment: 5-hydroxytryptamine receptor 2A (HTR2A) small molecule agonists, cell-based qHTS assay (AID 1963587); further: nearly all actives have a fitted effect of over 30% in size
# Method in brief: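 HTR2A-CHO cells, plated 18 h at 37 C/5% CO2, dye-loaded 1 h at 37 C; compounds in DMSO added by pin tool (agonist mode). Intracellular calcium flux read as kinetic fluorescence on FDSS over 2 min at 1 s intervals.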
# [10] = target: Muscarinic acetylcholine receptor M1 (Homo sapiens) (UniProt P11229); experiment: Cholinergic receptor muscarinic 1 (CHRM1) small molecule antagonists, cell-based qHTS assay (AID 1963588); further: nearly all actives have a fitted effect of over 40% in size
# Method in brief: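 Compounds were tested at 15 concentrations in three independent runs. Dye-loaded CHRM1-CHO cells were exposed 5 min at room temperature before stimulation by acetylcholine added at 50nM. Intracellular calcium was read kinetically on FDSS for 3 min.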
# [11] = target: Muscarinic acetylcholine receptor M1 (Homo sapiens) (UniProt P11229); experiment: Cholinergic receptor muscarinic 1 (CHRM1) small molecule agonists, cell-based qHTS assay (AID 1963589); further: nearly all actives have a fitted effect of over 35% in size
# Method in brief: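 Calcium flux read-out: kinetic fluorescence at 1 sec intervals after pin-tool compound addition to dye-loaded CHRM1-CHO cells (human M1). Agonist mode; 15 concentrations tested in triplicate independent runs.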
# [12] = cAMP Responsive Elements (CRE) small molecule agonists, cell-based qHTS assay (AID 1963590)
# Method in brief: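 Beta-lactamase reporter readout: LiveBLAzer B/G FRET substrate, 2 h at room temperature, added after 3 h compound treatment of CRE-bla HEK 293T cells at 37 C/5% CO2.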
# [13] = cAMP Responsive Elements (CRE) small molecule antagonists, cell-based qHTS assay (AID 1963591; active means well fitted inhibition curve with a large enough effect in the signal ratio in the repeat runs, not every such curve was filed as active; the % refers to the signal ratio)
# Method in brief: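 HEK293T CRE-bla; 18 h preincubation; compound pin-transfer; NKH477 0.25 uM final, 3 h, 37 C; LiveBLAzer FRET substrate 2 h RT.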
# [14] = target: Beta-2 adrenergic receptor (Homo sapiens) (UniProt P07550); experiment: Adrenergic beta2 receptor (ADRB2) small molecule antagonists, cell-based qHTS assay (AID 1963592); further: series mostly up to about 92 µM; nearly all actives have a fitted effect of over 50% in size
# Method in brief: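 Assay format: CHO-ADRB2 cells, 18-20hr seeding at 37C/5% CO2, then compound plus 1nM isoproterenol agonist mix for 0.5hr RT. Homogeneous time-resolved fluorescence cAMP detection after 1hr, expressed as 665/615 nm ratio.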
# [15] = target: Beta-2 adrenergic receptor (Homo sapiens) (UniProt P07550); experiment: Adrenergic beta2 receptor (ADRB2) small molecule agonists, cell-based qHTS assay (AID 1963593);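 further: CHO cells stably overexpressing human ADRB2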
# Method in brief: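 CHO cells stably over-expressing ADRB2 were plated overnight at 37C, then dosed with compounds plus a stimulation mix containing 100uM IBMX and 25uM Ro-20-1724 for 0.5hr at room temperature. cAMP was measured by HTRF competition, 1hr.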
# [16] = target: D(2) dopamine receptor (Homo sapiens) (UniProt P14416); experiment: Dopamine D2 receptor (DRD2) small molecule agonists, cell-based qHTS assay (AID 1963594); further: nearly all actives have a fitted effect of over 35% in size
# Method in brief: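 HEK293 cells stably expressing DRD2 were cultured 24 h at 37 C, then given Ro20-1724 (0.1 mM final) and compounds for 10 min at room temperature. NKH477 (200nM) was then added for 30 min. cAMP was read by HTRF.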
# [17] = target: D(2) dopamine receptor (Homo sapiens) (UniProt P14416); experiment: Dopamine D2 receptor (DRD2) small molecule antagonists, cell-based qHTS assay (AID 1963595; active means well fitted inhibition curve with a large enough effect in the signal ratio in the repeat runs, with a control signal flat; the % refers to the signal ratio)
# Method in brief: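 Cells were plated and grown for 24 h at 37 °C. Ro20-1724 (0.1 mM final) went in first, then compound for 10 min. NKH477 (200 nM) with quinpirole (12 nM) followed for 30 min at RT, then HTRF detection reagents for 1 h.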
# [18] = p53 small molecule agonists, cell-based qHTS assay: qHTS cell viability counter screen (AID 1963581); further: nearly all actives have a fitted effect of over 45% in size
# Method in brief: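 Cytotoxicity read-out: ATP-based luminescence (CellTiter-Glo, 30 min RT) measured in the same wells as the p53 reporter assay, HCT-116 p53RE-bla cells, 16 h compound exposure at 37 C.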
# [19] = target: 5-hydroxytryptamine receptor 2A (Homo sapiens) (UniProt P28223); experiment: 5-hydroxytryptamine receptor 2A (HTR2A) small molecule antagonists, cell-based qHTS assay (AID 1963586); further: nearly all actives have a fitted effect of over 45% in size
# Method in brief: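 CHO cells stably expressing human HTR2A were plated for 18 h at 37 C, then loaded with calcium dye for 1 h. Compounds were preincubated 5 min at room temperature before DOI (4 nM solution) was added. Kinetic fluorescence was read for 3 min.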
# [20] = p53 small molecule agonists, cell-based qHTS assay (AID 1963582; active means well fitted activation curve with a large enough effect in the signal ratio in the repeat runs, not every such curve was filed as active; the % refers to the signal ratio; further: potency means the concentration at half of the fitted maximal effect)
# Method in brief: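 Fluorescence intensity read-out of a beta-lactamase reporter under a p53 response element. Cells were exposed to DMSO-dissolved compounds for 16 h at 37 C, then developed with FRET substrate for 2 h at RT.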
# Chain of Beta-2 adrenergic receptor (Homo sapiens) (P07550 whole entry, looked up): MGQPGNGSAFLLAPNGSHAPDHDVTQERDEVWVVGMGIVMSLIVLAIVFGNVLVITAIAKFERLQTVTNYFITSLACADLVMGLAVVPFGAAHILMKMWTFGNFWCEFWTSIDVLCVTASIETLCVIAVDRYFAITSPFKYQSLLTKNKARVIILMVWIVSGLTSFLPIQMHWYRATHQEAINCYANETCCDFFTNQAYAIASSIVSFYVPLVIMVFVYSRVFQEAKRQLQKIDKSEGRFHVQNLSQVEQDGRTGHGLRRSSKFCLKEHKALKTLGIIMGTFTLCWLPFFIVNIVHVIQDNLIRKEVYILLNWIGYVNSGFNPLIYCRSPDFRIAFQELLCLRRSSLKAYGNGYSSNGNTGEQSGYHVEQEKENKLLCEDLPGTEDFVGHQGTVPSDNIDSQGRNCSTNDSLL
# Chain of Gonadotropin-releasing hormone receptor (Homo sapiens) (P30968 whole entry, looked up): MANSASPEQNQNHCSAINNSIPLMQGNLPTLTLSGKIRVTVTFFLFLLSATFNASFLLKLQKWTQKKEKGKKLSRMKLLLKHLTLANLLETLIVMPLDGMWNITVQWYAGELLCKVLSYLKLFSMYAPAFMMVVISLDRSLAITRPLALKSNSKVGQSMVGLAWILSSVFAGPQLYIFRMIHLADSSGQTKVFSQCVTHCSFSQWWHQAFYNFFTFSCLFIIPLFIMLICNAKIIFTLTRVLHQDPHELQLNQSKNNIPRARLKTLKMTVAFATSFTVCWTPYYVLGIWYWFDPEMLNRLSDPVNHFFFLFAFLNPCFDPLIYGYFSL
# Chain of 5-hydroxytryptamine receptor 2A (Homo sapiens) (P28223 whole entry, looked up): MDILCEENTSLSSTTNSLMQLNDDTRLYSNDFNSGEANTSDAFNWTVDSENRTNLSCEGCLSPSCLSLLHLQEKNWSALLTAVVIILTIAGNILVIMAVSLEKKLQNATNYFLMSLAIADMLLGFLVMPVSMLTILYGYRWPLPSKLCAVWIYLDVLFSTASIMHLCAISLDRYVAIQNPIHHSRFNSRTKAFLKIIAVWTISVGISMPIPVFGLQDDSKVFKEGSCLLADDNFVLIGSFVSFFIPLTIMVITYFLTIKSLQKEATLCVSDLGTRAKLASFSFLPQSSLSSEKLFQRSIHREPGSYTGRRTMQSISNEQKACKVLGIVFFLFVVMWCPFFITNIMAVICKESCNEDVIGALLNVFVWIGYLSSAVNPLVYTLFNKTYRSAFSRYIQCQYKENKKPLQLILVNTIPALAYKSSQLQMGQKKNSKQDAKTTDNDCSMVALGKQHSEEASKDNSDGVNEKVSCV
# Chain of D(2) dopamine receptor (Homo sapiens) (P14416 whole entry, looked up): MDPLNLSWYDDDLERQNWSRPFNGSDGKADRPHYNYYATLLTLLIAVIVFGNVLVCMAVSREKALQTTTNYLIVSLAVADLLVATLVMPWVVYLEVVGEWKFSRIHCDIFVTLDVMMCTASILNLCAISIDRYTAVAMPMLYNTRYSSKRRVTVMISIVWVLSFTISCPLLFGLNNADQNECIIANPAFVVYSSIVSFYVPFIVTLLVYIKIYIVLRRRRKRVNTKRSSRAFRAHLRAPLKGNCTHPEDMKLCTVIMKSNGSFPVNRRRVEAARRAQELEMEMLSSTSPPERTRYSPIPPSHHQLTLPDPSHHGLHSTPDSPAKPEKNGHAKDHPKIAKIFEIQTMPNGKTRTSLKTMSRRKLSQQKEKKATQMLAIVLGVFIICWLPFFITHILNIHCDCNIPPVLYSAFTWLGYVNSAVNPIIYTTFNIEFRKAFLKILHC
# Chain of KiSS-1 receptor (Homo sapiens) (Q969F8 whole entry, looked up): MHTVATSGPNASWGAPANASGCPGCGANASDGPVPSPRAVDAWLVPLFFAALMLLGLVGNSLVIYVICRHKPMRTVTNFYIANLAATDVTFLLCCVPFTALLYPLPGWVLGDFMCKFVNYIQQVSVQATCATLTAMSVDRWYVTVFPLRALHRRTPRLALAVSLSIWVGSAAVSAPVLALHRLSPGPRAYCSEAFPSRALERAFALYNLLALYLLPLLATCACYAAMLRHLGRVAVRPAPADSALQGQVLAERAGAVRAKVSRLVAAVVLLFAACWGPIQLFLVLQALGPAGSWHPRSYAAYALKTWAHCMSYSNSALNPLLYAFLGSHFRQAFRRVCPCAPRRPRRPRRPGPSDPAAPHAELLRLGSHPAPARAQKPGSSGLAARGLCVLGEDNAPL
# Chain of Muscarinic acetylcholine receptor M1 (Homo sapiens) (P11229 whole entry, looked up): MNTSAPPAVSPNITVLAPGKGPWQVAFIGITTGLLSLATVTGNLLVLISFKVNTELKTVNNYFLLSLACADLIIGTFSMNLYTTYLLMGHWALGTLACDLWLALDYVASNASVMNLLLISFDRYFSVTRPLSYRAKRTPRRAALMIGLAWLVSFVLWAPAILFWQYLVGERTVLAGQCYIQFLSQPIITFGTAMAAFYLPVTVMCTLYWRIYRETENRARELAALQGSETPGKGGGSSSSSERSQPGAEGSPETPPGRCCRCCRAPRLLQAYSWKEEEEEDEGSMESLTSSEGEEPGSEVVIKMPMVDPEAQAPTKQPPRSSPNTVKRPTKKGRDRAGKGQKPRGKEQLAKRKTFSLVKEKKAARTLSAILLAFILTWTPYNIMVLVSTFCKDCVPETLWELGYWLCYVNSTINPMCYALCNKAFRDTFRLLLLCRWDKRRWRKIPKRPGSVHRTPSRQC
SMILES,Potency [1],Potency [2],Potency [3],Potency [4],Potency [5],Potency [6],Potency [7],Potency [8],Potency [9],Potency [10],Potency [11],Potency [12],Potency [13],Potency [14],Potency [15],Potency [16],Potency [17],Potency [18],Potency [19],Potency [20]
CC(Cc1ccccc1)NCCCCl (centres undefined),inactive,inactive,inactive,inactive,inactive,inactive,inactive,inactive,inactive,inactive,inactive,inactive,inactive,inactive,inactive,inactive,inactive,,,
Clc1ccc(CO/N=C(\Cn2ccnc2)c2ccc(Cl)cc2Cl)c(Cl)c1,23.7 µM (active),inactive,inactive,inactive,inactive,inactive,inactive,inactive,,,,inactive,,,inactive,inactive,,,,
Clc1ccc(CSC(Cn2ccnc2)c2ccc(Cl)cc2Cl)cc1 (centres undefined),29.8 µM (active),inactive,inactive,inactive,inactive,inactive,,inactive,,,,inactive,,inactive,inactive,inactive,inactive,,,
c1cncc([C@@H]2CCCCN2)c1,inactive,inactive,inactive,inactive,inactive,inactive,inactive,,,inactive,inactive,inactive,inactive,inactive,,inactive,inactive,inactive,inactive,
COP(=O)(OC)O/C(=C\Cl)c1cc(Cl)c(Cl)cc1Cl,inactive,inactive,inactive,inactive,40.8 µM (active),,inactive,inactive,inactive,inactive,inactive,inactive,,inactive,inactive,inactive,inactive,inactive,inactive,inactive
CC(C)C(Nc1ccc(C(F)(F)F)cc1Cl)C(=O)OC(C#N)c1cccc(Oc2ccccc2)c1 (centres undefined),inactive,inactive,inactive,inactive,inactive,inactive,,inactive,inactive,inactive,inactive,,inactive,inactive,,inactive,inactive,inactive,,
Nc1ccccc1-c1ccccc1,inactive,inactive,inactive,inactive,inactive,inactive,inactive,,inactive,inactive,inactive,inactive,inactive,,,inactive,,inactive,inactive,
O=C(O)c1cc[c]([Hg][Cl])cc1,48.6 µM (active),inactive,inactive,inactive,inactive,inactive,,inactive,inactive,,inactive,,,inactive,,inactive,,inactive,inactive,inactive
CC1CCCCC1NC(=O)Nc1ccccc1 (centres undefined),inactive,inactive,inactive,inactive,inactive,inactive,inactive,,inactive,inactive,inactive,inactive,inactive,inactive,inactive,inactive,inactive,,inactive,
O=C1CC[C@@]2(O)[C@H]3Cc4ccc(O)c5c4[C@@]2(CCN3CC2CC2)[C@H]1O5,inactive,inactive,inactive,inactive,inactive,,inactive,inactive,,,,inactive,inactive,inactive,inactive,inactive,inactive,inactive,,inactive
O=C(Nc1ccccc1)Nc1cnns1,inactive,inactive,inactive,inactive,inactive,inactive,inactive,,inactive,inactive,inactive,,inactive,inactive,inactive,inactive,inactive,,,inactive
O=C(O)COc1nc(Cl)c(Cl)cc1Cl,inactive,inactive,inactive,inactive,inactive,inactive,,,inactive,inactive,inactive,,,,,,,,,
N#C/C=C/C#N,inactive,inactive,inactive,inactive,inactive,,inactive,inactive,,inactive,inactive,inactive,,,,inactive,inactive,,inactive,30.2 µM (active)
CNNC,inactive,inactive,inactive,inactive,inactive,inactive,inactive,inactive,inactive,inactive,,,,inactive,,inactive,inactive,,inactive,inactive
CC(Cl)CN(C)C (centres undefined),inactive,inactive,inactive,inactive,inactive,inactive,,inactive,inactive,inactive,inactive,inactive,inactive,,inactive,inactive,inactive,,inactive,inactive
N#CCc1ccc(Cl)cc1,inactive,inactive,inactive,inactive,inactive,inactive,inactive,,inactive,,inactive,inactive,inactive,inactive,,inactive,inactive,inactive,inactive,inactive
CC(Cl)(Cl)[N+](=O)[O-],inactive,inactive,inactive,inactive,inactive,inactive,inactive,,inactive,inactive,inactive,inactive,inactive,inactive,inactive,inactive,inactive,inactive,inactive,inactive
CC(C)Br,inactive,inactive,inactive,inactive,inactive,inactive,,inactive,inactive,inactive,inactive,,inactive,inactive,,inactive,inactive,inactive,inactive,inactive
